Hits are enriched below; roughly 2.8% of the tested compounds scored in any of these assays.
PAFAH1B2 FP inh: PAFAH1B2 enzyme inhibitors, primary screen, biochemical, fluorescence polarization, human; recombinant PAFAH1B2, FP-rhodamine activity probe; inhibition, % at 3.39 µM; 340,000 compounds, 1.2% hits; AID 492953, 2010;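 active = inhibition above the mean of all tested compounds plus 3 SD, cut at about 24% in these data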
Target sequence (P68402 whole entry, looked up): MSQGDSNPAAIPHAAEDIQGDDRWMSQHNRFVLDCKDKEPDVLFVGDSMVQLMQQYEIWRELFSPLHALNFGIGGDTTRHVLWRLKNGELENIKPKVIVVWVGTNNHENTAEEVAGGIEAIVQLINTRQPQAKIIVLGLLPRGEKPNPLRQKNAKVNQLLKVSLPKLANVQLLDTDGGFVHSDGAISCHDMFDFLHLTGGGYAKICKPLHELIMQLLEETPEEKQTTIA
Fam108B inh: mouse Fam108B serine hydrolase inhibitors, primary screen, counter-screen for RBBP9 inhibitor project, biochemical, fluorescence polarization. recombinant Fam108B, FP-Rh probe fluorescence polarization. inhibition, % at 9.51 µM. 300,000 compounds, 0.33% hits. AID 1947, 2009;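 active = inhibition above the screen mean inhibition plus 3 SD, computed separately per campaign, cut at about 18% in these data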;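 also: inhibitors lower polarization as less probe binds the enzyme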
pPAFAH inh: pPAFAH enzyme inhibitors, primary screen, biochemical, fluorescence polarization, human; 330,000 compounds, 1.5% hits; recombinant pPAFAH, FP-rhodamine probe fluorescence polarization; inhibition, % at 3.39 µM; Platelet-activating factor acetylhydrolase (Homo sapiens), Q13093;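 active = inhibition above the mean inhibition across the screen plus 3 SD, cut at about 25% in these data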;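 also: inhibitors block binding of the rhodamine activity-based probe so polarization drops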
Target sequence (Q13093 whole entry, looked up): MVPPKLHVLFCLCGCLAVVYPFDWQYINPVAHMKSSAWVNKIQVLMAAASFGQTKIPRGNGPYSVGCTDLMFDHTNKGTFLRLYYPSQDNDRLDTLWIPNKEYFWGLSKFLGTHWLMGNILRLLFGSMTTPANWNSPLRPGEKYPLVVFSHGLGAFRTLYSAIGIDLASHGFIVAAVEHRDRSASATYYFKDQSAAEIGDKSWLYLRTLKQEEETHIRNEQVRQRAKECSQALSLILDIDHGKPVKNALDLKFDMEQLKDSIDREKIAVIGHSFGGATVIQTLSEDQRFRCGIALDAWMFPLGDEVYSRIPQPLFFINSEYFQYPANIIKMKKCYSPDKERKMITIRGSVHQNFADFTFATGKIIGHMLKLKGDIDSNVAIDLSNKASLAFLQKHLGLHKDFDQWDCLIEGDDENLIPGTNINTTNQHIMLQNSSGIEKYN
PME-1 inh: PME-1 inhibitors via competitive probe labeling, primary screen, biochemical, fluorescence polarization, FP-Rh probe, HTS. Protein phosphatase methylesterase 1 (Homo sapiens), Q9Y570. recombinant PME-1. inhibition, % at 5.9 µM. 320,000 compounds, 0.53% hits. AID 2130, 2009;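 active = inhibition above the campaign mean of all compounds plus 3 SD, cut at about 26% in these data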;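 also: competitive labeling of PME-1 active site by serine hydrolase directed probe; inhibitors block probe labeling so polarization falls and inhibition rises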
PAFAH1B3 FP inh: PAFAH1B3 enzyme inhibitors, primary screen, biochemical, fluorescence polarization, human | recombinant PAFAH1B3, FP-rhodamine probe | 340,000 compounds, 0.28% hits | inhibition, % at 3.39 µM;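 active = inhibition above the screen-wide average of all tested compounds plus 3 SD, cut at about 25% in these data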
PAFAH2 FP inh: PAFAH2 enzyme inhibitors, primary screen, biochemical, fluorescence polarization, human | recombinant PAFAH2, FP-rhodamine activity probe | inhibition, % at 3.39 µM | 340,000 compounds, 0.99% hits;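 active = inhibition above the mean over all tested compounds plus 3 SD, cut at about 30% in these data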;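 also: inhibitors block probe labeling of enzyme so polarization drops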
A number is an active result.

What do the screens show for `COC(=O)c1sc(-c2ccc(Cl)cc2)cc1NC(=O)/C=C/C(=O)O`?
PAFAH1B2 FP inh: 27; Fam108B inh: inactive; pPAFAH inh: inactive; PME-1 inh: inactive; PAFAH1B3 FP inh: inactive; PAFAH2 FP inh: inactive

What do the screens show for `COc1cc(C(=O)OCC(=O)Nc2ccccc2C(=O)NC2CC2)c([N+](=O)[O-])cc1OC`?
PAFAH1B2 FP inh: inactive; pPAFAH inh: inactive; PME-1 inh: inactive; PAFAH1B3 FP inh: inactive; PAFAH2 FP inh: inactive

What do the screens show for `CSc1nc2ccc(NS(=O)(=O)c3ccc4c(c3)OCCO4)cc2s1`?
PAFAH1B2 FP inh: inactive; Fam108B inh: inactive; pPAFAH inh: 30; PME-1 inh: inactive; PAFAH1B3 FP inh: inactive; PAFAH2 FP inh: inactive

How did CNC(=O)COc1coc(CN2CCN(c3ccccc3OC)CC2)cc1=O do in these assays?
PAFAH1B2 FP inh: inactive; Fam108B inh: inactive; pPAFAH inh: inactive; PME-1 inh: inactive; PAFAH1B3 FP inh: inactive; PAFAH2 FP inh: inactive

Results for Nc1nc(-c2cccc(Br)c2)cs1 ?
PAFAH1B2 FP inh: inactive; Fam108B inh: inactive; pPAFAH inh: inactive; PME-1 inh: inactive; PAFAH1B3 FP inh: inactive; PAFAH2 FP inh: inactive

Results for COc1ccc(C(=O)c2sc3nc(-c4ccccc4)ccc3c2N)cc1 ?
PAFAH1B2 FP inh: inactive; Fam108B inh: inactive; pPAFAH inh: inactive; PME-1 inh: 35; PAFAH1B3 FP inh: inactive; PAFAH2 FP inh: inactive

What do the screens show for `S=c1[nH]nc(-c2ccccc2)n1Cc1ccccc1`?
PAFAH1B2 FP inh: inactive; Fam108B inh: inactive; pPAFAH inh: inactive; PME-1 inh: inactive; PAFAH1B3 FP inh: inactive; PAFAH2 FP inh: inactive

Results for CC(C)(C)c1ccc(C2=CC(c3ccccc3)n3ncnc3N2)cc1 (stereo not drawn) ?
PAFAH1B2 FP inh: 58.1; Fam108B inh: inactive; pPAFAH inh: 26.1; PME-1 inh: inactive; PAFAH1B3 FP inh: inactive; PAFAH2 FP inh: inactive

Results for O=C(COC(=O)/C=C/c1cccc(Br)c1)NCCc1ccccc1 ?
PAFAH1B2 FP inh: inactive; Fam108B inh: inactive; pPAFAH inh: inactive; PME-1 inh: inactive; PAFAH1B3 FP inh: inactive; PAFAH2 FP inh: inactive

Results for Cc1ccc(C)c(N2CCN(C(=O)c3ccc4nc(-c5ccco5)c(-c5ccco5)nc4c3)CC2)c1 ?
PAFAH1B2 FP inh: inactive; Fam108B inh: inactive; pPAFAH inh: 31; PME-1 inh: inactive; PAFAH1B3 FP inh: inactive; PAFAH2 FP inh: inactive

How did COc1cccc2c(=O)c3cccc(N)c3[nH]c12 do in these assays?
PAFAH1B2 FP inh: inactive; Fam108B inh: inactive; pPAFAH inh: 31; PME-1 inh: inactive; PAFAH1B3 FP inh: inactive; PAFAH2 FP inh: inactive

Results for O=C(O)c1cc(O)ccc1O ?
PAFAH1B2 FP inh: inactive; PAFAH1B3 FP inh: inactive; PAFAH2 FP inh: inactive

How did CCN1CCN(C(c2cccs2)C(C)NC(=S)NC2CCCCC2)CC1 (stereo not drawn) do in these assays?
PAFAH1B2 FP inh: inactive; Fam108B inh: inactive; pPAFAH inh: 34; PME-1 inh: inactive; PAFAH1B3 FP inh: inactive; PAFAH2 FP inh: inactive

What do the screens show for `O=C(CSc1nc(O)cc(=O)n1-c1ccccc1)c1ccc(Br)cc1`?
PAFAH1B2 FP inh: inactive; Fam108B inh: inactive; pPAFAH inh: 25; PME-1 inh: inactive; PAFAH1B3 FP inh: inactive; PAFAH2 FP inh: inactive

How did CCOc1cccc(CNc2ccc(O)cc2)c1OCc1ccccc1Cl do in these assays?
PAFAH1B2 FP inh: inactive; Fam108B inh: inactive; pPAFAH inh: 32.2; PME-1 inh: 33.7; PAFAH1B3 FP inh: inactive; PAFAH2 FP inh: inactive

How did Cc1cccc(-c2onc3ccc(C(=O)/C=C/N(C)C)cc23)c1 do in these assays?
PAFAH1B2 FP inh: inactive; Fam108B inh: inactive; pPAFAH inh: inactive; PME-1 inh: inactive; PAFAH1B3 FP inh: inactive; PAFAH2 FP inh: inactive

How did O=C(C1CCCN(Cc2ccccc2Cl)C1)N1CCCCC1 (stereo not drawn) do in these assays?
PAFAH1B2 FP inh: inactive; Fam108B inh: inactive; pPAFAH inh: inactive; PME-1 inh: inactive; PAFAH1B3 FP inh: inactive; PAFAH2 FP inh: inactive

Results for O=C1CC(/C=C/c2ccco2)=Nc2ccccc2N1 ?
PAFAH1B2 FP inh: inactive; Fam108B inh: inactive; pPAFAH inh: 26; PME-1 inh: inactive; PAFAH1B3 FP inh: inactive; PAFAH2 FP inh: inactive

What do the screens show for `COCCn1c(SCC(=O)N(C)c2ccccc2)nc2c([nH]c3ccccc32)c1=O`?
PAFAH1B2 FP inh: inactive; Fam108B inh: inactive; pPAFAH inh: inactive; PME-1 inh: inactive; PAFAH1B3 FP inh: inactive; PAFAH2 FP inh: inactive

What do the screens show for `O=C(NCCc1ccccc1)C1CCC(CNS(=O)(=O)c2ccc(F)cc2)CC1` (stereo not drawn)?
PAFAH1B2 FP inh: inactive; Fam108B inh: inactive; pPAFAH inh: inactive; PME-1 inh: inactive; PAFAH1B3 FP inh: inactive; PAFAH2 FP inh: inactive

Results for O=C(CSCc1ccccc1)NNC(=S)Nc1cccc(Cl)c1Cl ?
PAFAH1B2 FP inh: inactive; Fam108B inh: inactive; pPAFAH inh: 32; PME-1 inh: inactive; PAFAH1B3 FP inh: inactive; PAFAH2 FP inh: inactive

What do the screens show for `Cc1ccc(NC(=O)COC(=O)CCc2ccccc2)cc1S(=O)(=O)N1CCOCC1`?
PAFAH1B2 FP inh: inactive; pPAFAH inh: inactive; PAFAH1B3 FP inh: inactive; PAFAH2 FP inh: inactive

How did CCCC(NC(=O)COc1cc2c(c3oc(=O)cc(C)c13)CCC(C)(C)O2)C(=O)O (stereo not drawn) do in these assays?
PAFAH1B2 FP inh: inactive; Fam108B inh: inactive; pPAFAH inh: inactive; PME-1 inh: inactive; PAFAH1B3 FP inh: inactive; PAFAH2 FP inh: inactive

What do the screens show for `Cc1ccc(SCCNC(=O)c2ccc(C)c(S(=O)(=O)Nc3cccc(C)c3)c2)cc1`?
PAFAH1B2 FP inh: inactive; Fam108B inh: inactive; pPAFAH inh: 30; PME-1 inh: inactive; PAFAH1B3 FP inh: inactive; PAFAH2 FP inh: inactive

Results for Cc1ccc(C)c(N=Nc2ccc(O)c3ncccc23)c1 ?
PAFAH1B2 FP inh: inactive; Fam108B inh: inactive; pPAFAH inh: 27; PME-1 inh: inactive; PAFAH1B3 FP inh: inactive; PAFAH2 FP inh: inactive

What do the screens show for `CCOc1cccc(CNn2cnnc2)c1OCc1ccccc1Cl`?
PAFAH1B2 FP inh: inactive; Fam108B inh: inactive; pPAFAH inh: inactive; PME-1 inh: inactive; PAFAH1B3 FP inh: inactive; PAFAH2 FP inh: inactive

Results for O=C(OCC(=O)c1c[nH]c2ccccc12)c1ccc([N+](=O)[O-])s1 ?
PAFAH1B2 FP inh: inactive; Fam108B inh: inactive; pPAFAH inh: inactive; PME-1 inh: inactive; PAFAH1B3 FP inh: inactive; PAFAH2 FP inh: inactive

Results for O=C1C2CCCCN2C(=O)N1CCCN1CCN(c2ccc(F)cc2)CC1 (stereo not drawn) ?
PAFAH1B2 FP inh: inactive; Fam108B inh: inactive; pPAFAH inh: inactive; PME-1 inh: inactive; PAFAH1B3 FP inh: inactive; PAFAH2 FP inh: inactive

How did COc1ccccc1C(=O)NCCN1CCN(c2ccccc2)CC1 do in these assays?
PAFAH1B2 FP inh: inactive; Fam108B inh: inactive; pPAFAH inh: inactive; PME-1 inh: inactive; PAFAH1B3 FP inh: inactive; PAFAH2 FP inh: inactive

What do the screens show for `CCOC(=O)c1ccc(NC(=O)N2CCc3ccccc3C2)cc1`?
PAFAH1B2 FP inh: inactive; Fam108B inh: inactive; pPAFAH inh: inactive; PME-1 inh: inactive; PAFAH1B3 FP inh: inactive; PAFAH2 FP inh: inactive
